Experimental data taken from PubChem BioAssay AID1508609 (The Scripps Research Institute Molecular Screening Center, 2020).
In all, about 6,700 compounds went through this assay and fewer than 10 were called active.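 Rule for the calls: active = mean percent activation across replicates above the confirmation screen cutoff of 4.91%; inactive = the rest.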 The list is a sample of the results.

molecular target: G-protein coupled receptor 151 (Homo sapiens) (UniProt Q8TDV0); assay: GPR151 activators, triplicate retest, confirmation, cell-based, PathHunter beta-arrestin, luminescence (AID 1508609); details: GPR151 PathHunter beta-arrestin cells, 90 min, at 11.2 µM, active compounds read high, % of EA-reagent control over plate median
Sequence (Q8TDV0 whole entry, looked up): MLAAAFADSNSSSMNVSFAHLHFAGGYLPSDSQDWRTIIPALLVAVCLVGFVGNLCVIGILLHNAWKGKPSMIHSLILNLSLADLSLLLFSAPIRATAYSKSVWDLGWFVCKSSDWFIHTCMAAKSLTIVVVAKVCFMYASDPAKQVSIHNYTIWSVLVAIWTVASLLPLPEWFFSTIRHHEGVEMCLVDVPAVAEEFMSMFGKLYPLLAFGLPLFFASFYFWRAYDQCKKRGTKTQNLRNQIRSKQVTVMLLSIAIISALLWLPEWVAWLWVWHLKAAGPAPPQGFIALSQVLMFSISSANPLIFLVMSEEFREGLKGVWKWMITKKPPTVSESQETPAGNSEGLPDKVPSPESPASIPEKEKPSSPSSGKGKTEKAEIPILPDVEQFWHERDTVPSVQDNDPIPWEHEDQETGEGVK

activation, inactive:
c1ccc(NCc2cccc3ccccc23)nc1 -0.81%
COc1ccccc1C1C(C(N)=O)=C(C)Nc2nc(CCCO)nn21 (configuration not stated) -0.72%
CC1CCN(C(=O)C(NS(=O)(=O)c2ccc3c(c2)oc(=O)n3C)C(C)C)CC1 (configuration not stated) 0.12%
Cc1cc(=O)[nH]c(SCC(=O)Nc2cccc3ccccc23)n1 -0.05%
COc1cccc(C2SCC(=O)N2c2cccc(C)c2)c1OC (configuration not stated) 0.31%
CC(C)(C)C1CCC(=NNC(=O)C(=O)NCCc2ccccc2)CC1 (configuration not stated) 1.36%
C#CCOc1ccc(Br)cc1/C=C1\NC(=S)N(C)C1=O -0.05%
Cc1ccc(NC(=O)CCn2c(=O)oc3ccccc32)cc1Cl 0.81%
C(=N\N1CCN(c2ccccn2)CC1)/C1=C(N2CCOCC2)C(=C/c2ccccc2)/CC1 0.86%
CC(C)(C)C1(O)CCN2C[C@H]3c4ccccc4CCc4cccc(c43)[C@@H]2C1 (some centres not stated) -0.56%
CCOCCCNC(=O)NC1CCN(c2nc3ccccc3s2)CC1 0.63%
CCOC(=O)Cc1coc(NC(=O)c2ccc(Cl)cc2)n1 1.26%
CC(C)C(=O)NNS(=O)(=O)c1ccc([N+](=O)[O-])cc1 -0.02%
N#Cc1ccc(N2CCN(CCCNC(=O)Nc3ccccc3)CC2)cc1 -0.19%
O=C1Cc2cc(S(=O)(=O)Nc3cccc(Cl)c3)cc3c2N1CCC3 0.12%
COc1cccc(NC(=O)CN(C)S(=O)(=O)c2ccc3c(c2)SCC(=O)N3)c1 -0.01%
CCNc1nc(NC(C)C)nc(OCCOC(C)=O)n1 -0.68%
OCc1ccccc1CNc1ccc(F)cc1 0.05%
COCCNCCOc1ccc(C(C)(C)C)cc1 -1.21%
CCN(CC)C1CCN(C(=O)c2cc(COc3ccc4ncccc4c3)on2)C1 (configuration not stated) -1.18%
COc1ccc(-c2cc(N)n(S(=O)(=O)c3ccccc3)n2)c(OC)c1 -0.31%
COc1cc2nc(-c3ccc4c(c3)C(=O)N(CCC(C)C)C4=O)oc(=O)c2cc1OC 0.42%
COc1ccc(Nc2nc(-c3ccc(F)cc3)cs2)c(OC)c1 -0.04%
CCCN1C(=O)c2ccc(C(=O)Nc3ccc(C(C)=O)cc3)cc2C1=O 0.09%
CC(C(=O)NCCN1CCOCC1)n1c2ccccc2c2cn[nH]c(=O)c21 (configuration not stated) -0.57%
c1ccc2sc(-c3cnc4ccc(NC5CCOCC5)nn34)cc2c1 -1.36%
O=C(COc1ccc(Br)cc1CO)NCC(F)(F)F 0.36%
CCOc1ccc(NC(=O)N2CCN(CC)CC2)cc1 0.34%
CCc1ccc(N2N=C(C)/C(=C\c3ccc(-c4ccc5c(c4)C(=O)NC5=O)o3)C2=O)cc1 -0.14%
O=S(=O)(NCc1csc(-c2cccnc2)n1)c1ccc2ccccc2c1 0.68%
CCN1/C(=C/c2ccc3cc(C)ccc3[n+]2CC)Sc2ccc(-c3ccccc3)cc21 -0.55%
Cc1ccc(NC(=O)Cn2cc(-c3ccccc3)c(N3CCOCC3)n2)c(C)c1 -0.77%
CC1CCCCN1C(=O)c1cc2c(=O)n(C)c3ccccc3c2s1 (configuration not stated) 0.54%
COc1cccc(/C=C2/C(=O)NC(=O)N(c3ccccc3F)C2=O)c1 0.99%
COC(=O)c1c(NC(=O)Nc2ccc(Cl)c(Cl)c2)sc2c1CCCC2 0.7%
O=C1NCCN(Cc2ccc(-c3ccccc3)cc2)C1CC(=O)N1CCCCC1 (configuration not stated) 0.39%
Cc1ccc(C)c(CN2CCC(n3nccc3NC(=O)C(C)(C)C)CC2)c1 0.69%
CCn1c(COc2ccccc2)nnc1Sc1ccc([N+](=O)[O-])cc1C=O 0.71%
Cc1cc(N2CCOCC2)ccc1C=C1C(=O)c2ccccc2C1=O -0.77%
COC(=O)c1c(-c2ccccc2)csc1NC(=O)c1ccc(OC)c([N+](=O)[O-])c1 0.78%
Cc1ccc(C(=O)Oc2ccccc2/C=N/N=C2\NC(=O)C(CC(=O)O)S2)cc1 (configuration not stated) -0.38%
Cc1ccc(S(=O)(=O)Cn2nnnc2CN2CCN(c3ccccc3F)CC2)cc1 1.76%
CCN(CC)c1nc(Nc2ccccc2)nc(Nc2ccccc2)n1 -0.22%
C=CCn1c2ccccc2c2nnc(SCc3[nH]c(=O)[nH]c3C(=O)CCCCC(=O)OCC)nc21 1.2%
COC(=O)c1cc(NC(=O)COc2ccc([N+](=O)[O-])cc2)cc(C(=O)OC)c1 0.64%
CC(C)COC(=O)c1ccc(NC(=O)C2C3C=CC(C3)C2C(=O)O)cc1 (configuration not stated) 1.05%
O=C(N/N=C\C=C\c1ccccc1)c1ccccn1 -0.98%
COc1ccc(NC(=S)N2CCN(S(=O)(=O)c3ccc(F)cc3)CC2)c(OC)c1 -0.28%
Cc1cccn2c(=O)c3cc(C(=O)NC4CCCCC4)c(=N)n(C4CCCCC4)c3nc12 -0.69%
OCCC1CN(Cc2ccc3cc(F)ccc3n2)CCN1C1CCCC1 (configuration not stated) 1.64%
O=C(Cn1c(=O)n(Cc2ccccc2)c(=O)c2ccccc21)c1ccccc1 1.26%
CCOc1c(Cl)cc(CNCc2ccccc2)cc1OC -0.5%
COC(=O)c1oc2ccc(Br)cc2c1NC(C)=O 0.35%
O=C(c1ccc(CNS(=O)(=O)c2ccc(Cl)cc2)cc1)N1CCCC1 1.92%
C=CCc1cccc(/C=N/NC(=O)CCC(=O)Nc2ccc(Br)cc2)c1O -0.44%
O=C(CN1CCOCC1)Nc1c(Cl)cc(Cl)cc1Cl 0.82%
CCOC(=O)c1ccc(NC(=O)c2ncn(-c3ccccc3)n2)cc1 0.02%
Cn1ncc2c(NNC(=O)Cc3cccc4ccccc34)ncnc21 0.44%
CCCCc1ccc(NC(=O)CN2C(=O)C(C)SC(C)C2=O)cc1 (configuration not stated) 0.42%
COc1ccc(CCNc2cc(C)nc(Nc3cccc(N(C)C)c3)n2)cc1 0.06%
O=C(Nc1ccc(NC(=O)c2cccc3c(Br)cccc23)cc1)c1ccco1 1.13%
COC(=O)[C@@H]1CC(O)CN1C(=O)C12CC3CC(CC(C3)C1)C2 (some centres not stated) 0.35%
CC1=C(C(=O)Nc2cccc(F)c2)C(c2ccccn2)C2=C(CCCC2=O)N1 (configuration not stated) 0.25%
NC(=S)N/N=C/c1ccc([N+](=O)[O-])cc1 -0.11%
CC(C)C(=O)NC(=S)Nc1ccccc1F 0.14%
COc1ccc(C2(NC(=O)CCn3cnc4sc(C)c(C)c4c3=O)CCCCC2)cc1 0.69%
CCC1=C(C)c2cc3nc(C(=O)OCc4ccccc4)c(C)c-3c(C)n2C1C (configuration not stated) -0.16%
CCN(CC)C(=O)C1CCCN(c2cc(N)nc(N)n2)C1 (configuration not stated) -0.11%
CCC1C(=O)NCCN1Cc1ccc2c(c1)CN(Cc1c[nH]c3ccccc13)CCO2 (configuration not stated) 1.68%
CN1C(=O)c2ccc(N3C(=O)c4cccc([N+](=O)[O-])c4C3=O)cc2C1=O -0.57%
Cc1ccc[n+](-c2ncnc(N)c2[N+](=O)[O-])c1 -0.67%
COc1cccc(-c2ocnc2C(=O)Nc2ccc3nc(-c4cccnc4)oc3c2)c1 0.94%
O=C(c1cc([N+](=O)[O-])ccc1NC1CCCCC1)N1CCOCC1 -1.3%
C=CCN1C(=O)CC(C(=O)OC)C12CCN(C1CCN(C(=O)OCC)CC1)CC2 (configuration not stated) -0.6%
Cc1cccc(-n2nc3c(c2NC(=O)CCC2CCCCC2)CS(=O)(=O)C3)c1C 0.42%
COc1ccc(C2C(C#N)=C(N)Oc3c2c(C)nn3-c2ccccc2)cc1 (configuration not stated) 0.69%
CC(=O)c1ccc(NC(=O)c2ccc(CN(c3ccc(C)c(C)c3)S(C)(=O)=O)cc2)cc1 -0.1%
CC1CCCC(NCc2c(C(=O)O)n(Cc3ccc(Cl)cc3)c3ccccc23)C1C (configuration not stated) 0.3%
Cc1cccc(C)c1-n1c(=S)sc2c(=O)n(-c3cccc(Cl)c3)c(SCC#N)nc21 2.02%
CCCCc1ccc(N=Cc2nc(-c3cccc4ccccc34)oc2O)cc1 -1.01%
Cc1ccc(N2C(=O)CC(N3CCN(Cc4ccc(Cl)cc4)CC3)C2=O)cc1Cl (configuration not stated) 0.04%
Oc1ccc(Cn2cc[nH]c2=S)cc1 -0.7%
CC(C)NC(=O)/C=C/c1ccccc1Cl -0.37%
COc1ccc(C(=O)CSc2nc3sc4c(c3c(=O)n2-c2ccc(Cl)cn2)CCCC4)c(F)c1 -0.67%
NC(=O)C1CCN(C(=O)c2ccc(-c3ccccc3)cc2)CC1 -1.12%
COCCNC(=S)N1CCN(c2ccccc2OC)CC1 0.65%
Cc1ccc(-c2nnc(N3CCOCC3)c3ccccc23)cc1S(=O)(=O)N1CCN(C)CC1 -0.46%
CC(C)n1c(=O)[nH]c2c(C(N)=O)nc(-c3ccc(-c4ccccc4)cc3)nc21 -0.04%
COc1ccc(OC)c(/C=N/n2nnnc2N)c1 -0.17%
O=C(NCc1ccsc1)c1ccc(-n2cccc2)cc1 0.53%
C=CCc1ccccc1OCCN1CCNCC1 -0.14%
Cc1ccc(S(=O)(=O)NCC(c2cccnc2)N2CCN(c3ccc(F)cc3)CC2)cc1 (configuration not stated) -0.45%
